High-throughput results (PubChem BioAssay)
HT1080-NT tox: kills 2HG-producing HT-1080-NT fibrosarcoma cells; Potency, µM (doses to about 46.1 µM), inactives show top-dose activity, negative = less viability, actives largely listed as cytotoxic; HT-1080-NT fibrosarcoma viability, CellTiter-Glo ATP luminescence, 48 h; 360,000 compounds, 1.6% hits; AID 686970;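 note: NT is the 2HG producing partner of a matched IDH1 knockdown line; potency is the fitted concentration of half-maximal effect; 0% = DMSO-treated cells and -100% = media-only wells without cells; nearly all actives have a fitted effect of over 55% in size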
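HT-1080-NT; 750 cells/well; 5% FBS RPMI; 48 h compound, 37 degrees C; CellTiter-Glo luminescence; curve fitting and curve-class assignment.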
12-LOX inh: ALOX12 (human) lipoxygenase inhibition; P18054; purified 12hLO, xylenol orange hydroperoxide absorbance; Potency, µM (series often up to 108 µM), without a hit: top-dose activity change, negative = inhibition, hits mostly inhibitors; 580,000 compounds, 1.1% hits; AID 1671190; note: potency is the fitted concentration of half-maximal effect
Target sequence (P18054 whole entry, looked up): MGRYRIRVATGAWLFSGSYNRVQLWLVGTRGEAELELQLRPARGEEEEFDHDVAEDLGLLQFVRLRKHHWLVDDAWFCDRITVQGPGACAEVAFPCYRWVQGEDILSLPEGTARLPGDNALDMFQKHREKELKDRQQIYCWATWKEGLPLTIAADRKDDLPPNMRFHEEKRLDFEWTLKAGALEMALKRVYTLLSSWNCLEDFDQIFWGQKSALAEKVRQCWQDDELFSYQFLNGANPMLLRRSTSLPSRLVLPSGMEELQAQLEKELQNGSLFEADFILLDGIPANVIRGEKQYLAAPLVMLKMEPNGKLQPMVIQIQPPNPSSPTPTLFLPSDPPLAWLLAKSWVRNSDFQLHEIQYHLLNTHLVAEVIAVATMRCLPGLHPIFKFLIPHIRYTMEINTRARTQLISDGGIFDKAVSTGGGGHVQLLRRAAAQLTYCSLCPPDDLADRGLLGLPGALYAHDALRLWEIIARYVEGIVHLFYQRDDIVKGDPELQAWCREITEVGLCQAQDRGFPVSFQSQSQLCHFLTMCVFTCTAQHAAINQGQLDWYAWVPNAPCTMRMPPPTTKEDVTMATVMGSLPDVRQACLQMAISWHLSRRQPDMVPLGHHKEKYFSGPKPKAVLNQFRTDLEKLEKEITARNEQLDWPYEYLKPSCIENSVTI
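Purified human 12hLO at 150 nM in 25 mM Hepes, 0.01% Triton X-100, pH 7.0, preincubated 15 min at room temperature with compound. Reaction started with 40 uM arachidonic acid, 30 min at room temperature. Hydroperoxide measured by Fe-xylenol orange, 573/405 nm absorbance ratio.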
DT40 TDP1 CPT: DT40-hTDP1 cell growth loss with CPT | Potency, µM (doses to about 46.2 µM), without a hit: at the highest dose activity change, negative = growth inhibition, hits mostly inhibitors | AID 686979 | 420,000 compounds, 12% hits | chicken DT40 Tdp1-/-;hTDP1 cells + 20 nM CPT, ATP luminescence, 48 h; note: potency is the fitted concentration of half-maximal effect; nearly all actives have a fitted effect of over 55% in size
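Cell growth measured by CellTiter-Glo luminescence after a minimum 48 h, 37 C compound exposure with 20 nM CPT in Tdp1-knockout DT40 cells stably expressing hTDP1, seeded 400/well; qHTS titration format.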
IL1B secr inh: inflammasome signaling inhibition, IL-1 beta readout | THP-1 LPS/ATP IL-1B secretion, AlphaLISA, 16 h; hits give low values | activity change, % at 57.5 µM | 360,000 compounds, 4.7% hits; in the data active = activity change below about -50%; inconclusive = mostly about -30% to -49%
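THP-1 cells pretreated 1 hr with compounds (up to 57.5 uM final), then stimulated with LPS (250 ng/mL final) plus ATP (1.25 mM final); secreted IL-1B measured by AlphaLISA after 16 hr, decreased signal indicating inhibition.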
DT40 TDP1 no CPT: qHTS for Inhibitors of human tyrosyl-DNA phosphodiesterase 1 (TDP1): qHTS in cells in absence of CPT; Potency, µM (top dose mostly 46.2 µM), for the others: at the top dose activity change, negative = growth inhibition, actives largely listed as inhibitors; 420,000 compounds, 15% hits; DT40 Tdp1-/- hTDP1 cells, no CPT, ATP luminescence, 48 h; AID 686978, 2013; note: potency is the fitted concentration of half-maximal effect; nearly all actives have a fitted effect of over 55% in size
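Camptothecin absent (DMSO only). Human TDP1-complemented DT40 knockout cells, 400 cells/well, 37 °C for minimum 48 hr; ATP measured via CellTiter-Glo, 30 min dark incubation, luminescence.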
HT1080 IDH1KD tx: toxicity to HT-1080 IDH1 knockdown cells (counter line) | HT-1080 IDH1 knockdown viability, ATP luminescence, 48 h | Potency, µM (doses to about 46.1 µM), for the others: at the highest dose activity, negative = toxicity, hits mostly cytotoxic | 360,000 compounds, 2% hits | AID 686971;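 note: potency is the fitted concentration of half-maximal effect; 0% = DMSO wells and -100% = cell-free medium wells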
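In this qHTS, HT-1080 cells depleted of IDH1 are exposed for 48 h at 37 °C to compound titrations. Toxicity is scored from CellTiter-Glo luminescence, with DMSO as full viability and medium alone as none.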
An asterisk follows results filed as active; i = inactive; ? = inconclusive; . = not tested or not shown. The full list was thinned out, with hits kept by preference. Unless noted, calls come from the whole dose curve; as a rule, active = well fitted curve in the direction sought with a large enough effect; inconclusive = small, poorly fitted or top-dose-only effect, or another doubt; inactive = no such curve, though single readings can be large; an effect the other way counts as inactive or inconclusive. Unless noted, % is set by controls: 0 for no effect and ±100 for the full control effect.

SMILES | HT1080-NT tox | 12-LOX inh | DT40 TDP1 CPT | IL1B secr inh | DT40 TDP1 no CPT | HT1080 IDH1KD tx
Cc1oc(-c2cccs2)nc1CC(=O)NCc1ccc(CN2CCC(C)CC2)cc1 | . | -6.4% | . | . | . | .
O=C1NC(c2ccccc2)=CC(c2ccccc2O)N1 (stereo not drawn) | 19.1% | -16.0% | -13.0% | 17.0 | -3.4% | 4.8%
CN(CC(=O)Nc1ccc(Cl)cc1)c1ccc(S(=O)(=O)N2CCCCC2)cc1[N+](=O)[O-] | -23.3% | -22.1% | 18.4µM* | -60.6* | ? | ?
COc1cc(NC(=O)c2[nH]c(C)c(C(C)=O)c2C)cc(OC)c1OC | 7.0% | ? | -23.6% | -14.8 | -28.0% | -1.0%
Cc1ccc(C2=NC3(CCN(C(=O)Cc4cccs4)CC3)ON2)cc1 | . | -8.0% | . | . | . | .
COC(=O)CC1Oc2ccc(F)cc2-n2cc(-c3ccc(C)cc3)nc21 (stereo not drawn) | . | -13.0% | 9.2µM* | . | 7.31µM* | .
COc1ccc2cc(C(=O)C3CCCN(C(=O)c4cncs4)C3)ccc2c1 (stereo not drawn) | -0.7% | 77.4% | 18.4µM* | -17.9 | 11.6µM* | -9.6%
Clc1cccc(CNc2nc(-c3cccnc3)nc3ccccc23)c1 | -29.9% | -6.4% | ? | -16.6 | ? | ?
CN1CCN(CC(=O)Nc2c(C(=O)c3ccccc3)oc3ccccc23)CC1 | 23.1µM* | -10.0% | ? | -71.1* | ? | 20.6µM*
CCCNC(=O)C1(C)CCCN(C(=O)c2cc(C)n(C(C)(C)C)n2)C1 (stereo not drawn) | 20.3% | -12.1% | ? | 27.0 | ? | 12.2%
COc1ccccc1NC(=O)c1cc(-c2ccco2)nc2ccccc12 | . | 15.8µM* | . | . | . | .
COc1ccc(Br)cc1CN(C)CC(=O)Nc1c(Cl)cccc1Cl | -16.7% | 11.0% | ? | ? | 23.1µM* | -19.9%
CC(=O)Nc1ccc(C(=O)N2CCCCC2c2cc(C(=O)Nc3ccccc3)no2)cc1 (stereo not drawn) | 12.3% | 11.4% | -27.4% | -0.7 | -16.3% | 7.0%
Cc1ccc(/C=C2/C(=O)N(c3ccccc3)C(=S)N2C)o1 | -15.6% | ? | ? | 0.0 | 23.1µM* | -19.0%
COc1cc2cc(C(c3nnnn3C3CCCC3)N3CCc4ccccc43)c(=O)[nH]c2cc1OC (stereo not drawn) | -25.8% | -27.3% | ? | 16.9 | ? | -18.7%
CCN(CC)C(=O)CSc1nc2cc3c(cc2c(=O)n1Cc1ccc(OC)cc1)OCO3 | ? | -26.7% | 23.1µM* | 10.7 | 18.4µM* | -17.5%
O=C(/C=C/c1ccc2c(c1)OCO2)NC1CCCC1 | 4.7% | -20.6% | 0.5% | -0.6 | -1.5% | -3.1%
CSc1cccc(NC(=O)c2ccc(C)c(F)c2)c1 | . | 20.4% | . | . | . | .
CCN(CC)CCCNc1nc2ccccc2c2nc(-c3ccncc3)nn12 | ? | -5.5% | ? | -102.3* | 20.6µM* | 16.4µM*
O=S(=O)(Cc1ccccc1)c1cnc2ccccc2n1 | ? | 0.1% | 16.4µM* | -89.1* | 16.4µM* | ?
CCC(C)NC(=O)C1=CC(c2cc(OC)ccc2OC)=NS(=O)(=O)N1C (stereo not drawn) | . | -6.0% | . | . | . | .
COc1ccccc1N1CCN(c2ncc3c(n2)CCN(Cc2ccccc2C)C3)CC1 | . | -11.6% | -12.3% | . | 5.3% | .
COc1ccc(C(C)=O)cc1CSc1nnc(Nc2c(C)cccc2C)s1 | -0.2% | -13.4% | 20.6µM* | -27.7 | ? | 5.5%
CCCc1cc(=O)oc2cc(C)c(CN3CCCC3)c(O)c12 | -1.8% | ? | ? | 39.1 | 16.4µM* | 4.2%
CCCCC(=O)NC(c1ccccc1)c1ccc2cccnc2c1O (stereo not drawn) | ? | -5.5% | 0.581µM* | 137.2 | 0.731µM* | ?
CCOC(=O)c1ccc(-n2c(C)nc3ccc(Br)cc3c2=O)cc1 | 13.8% | 0.0% | ? | 12.1 | ? | 4.1%
O=C(NCCS(=O)(=O)N1CCN(c2cccc(Cl)c2)CC1)c1cc(=O)c2ccccc2o1 | 1.9% | -2.6% | ? | -3.9 | 2.06µM* | 6.4%
